Assay outcomes deposited in PubChem by National Center for Advancing Translational Sciences (NCATS).
ALOX12 inhib: qHTS Assay for Inhibitors of 12-hLO (12-human lipoxygenase); actives 0.12% (n = 150,000); purified 12-hLO, xylenol orange hydroperoxide absorbance; Polyunsaturated fatty acid lipoxygenase ALOX12 (Homo sapiens), P18054; Potency, µM (top dose mostly 57.1 µM), for inactives: at the highest dose activity change, negative = inhibition, usual class: inhibitors; AID 1452, 2008; active means well fitted inhibition curve with a large enough effect; inconclusive means small, poorly fitted or top-dose-only effect; further: potency means the concentration at half of the fitted maximal effect; nearly all actives have a fitted effect of over 55% in size
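Purified human 12hLO (150 nM final) was preincubated with compounds for 15 min at room temperature in 25 mM Hepes pH 7.0, 0.01% Triton X-100, then reacted with 40 uM arachidonic acid for 30 min. Hydroperoxide was detected with ferrous iron/xylenol orange.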
Lamin A splicing: qHTS Assay for Modulators of Lamin A Splicing. HeLa LMNA splicing GFP/RFP minigene ratio, 48 h. Potency, µM (highest dose often 46.1 µM), for the others: top-dose ratio change, negative = inhibition, usual class: inhibitors. actives 0.01% (n = 200,000). AID 1487, 2009; active means well fitted inhibition curve with a large enough effect in the signal ratio, with a control signal flat, not every such curve was filed as active; inconclusive means small, poorly fitted or top-dose-only effect, or effect the other way, or a change in a side signal; the % refers to the signal ratio; further: potency means the concentration at half of the fitted maximal effect
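S3 HeLa stable clones carrying a lamin A-EGFP splicing minigene plus DsRed2 were seeded at 600 cells/well in Opti-MEM with 2% FBS, pin-dosed and incubated 48 h at 37°C. Acumen cytometry (488 nm) gave the GFP/RFP total-intensity ratio.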
PNC assembly inh: High Content Assay for Compounds that inhibit the Assembly of the Perinucleolar Compartment; PC3M PTB-GFP, PNC prevalence imaging, 16 h; hits give low values; activity change (PNC), negative = inhibition, % at 10 µM; actives 3.1% (n = 140,000); AID 2417, 2010;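 active means readout at or below -70, meaning at least 70% loss of cells showing the perinucleolar compartment, a nuclear body marking cancer cells; inconclusive means readout between -30 and a set limit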;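 further: plate controls were DMSO wells for no effect and camptothecin positive control wells for full effect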
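Compounds are pinned in duplicate onto adhered PC3M cells stably expressing GFP-tagged PTB and incubated 16 h at 37 C. Cells are then fixed, nuclei stained with Hoechst, and PNC-positive cells counted.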
HPGD block: qHTS Assay for Inhibitors of HPGD (15-Hydroxyprostaglandin Dehydrogenase); purified HPGD, NADH fluorescence kinetic, PGE2 substrate; actives 4.3% (n = 150,000); Potency, µM, without a hit: top-dose activity change, negative = inhibition, hits mostly inhibitors; further: potency means the concentration at half of the fitted maximal effect
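20 nM HPGD preincubated 15 min at room temperature with compound in 50 mM Tris-HCl pH 8, 0.01% Tween 20. Started with 1 mM NAD+ and 30 uM prostaglandin E2; NADH fluorescence (360/450 nm) read 5 times over 30-s intervals, last minus first.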
ALDH1A1 inh: qHTS Assay for Inhibitors of Aldehyde Dehydrogenase 1 (ALDH1A1). Aldehyde dehydrogenase 1A1 (Homo sapiens), P00352. Purified ALDH1A1, NADH fluorescence, propionaldehyde substrate. Potency, µM (titrated, usually from 75.3 µM), inactives show top-dose activity, negative = inhibition, usual class: inhibitors. actives 7.3% (n = 220,000). AID 1030, 2008;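 further: potency means the concentration at half of the fitted maximal effect; plate controls were no enzyme wells and a reference inhibitor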
Target sequence (P00352 whole entry, looked up): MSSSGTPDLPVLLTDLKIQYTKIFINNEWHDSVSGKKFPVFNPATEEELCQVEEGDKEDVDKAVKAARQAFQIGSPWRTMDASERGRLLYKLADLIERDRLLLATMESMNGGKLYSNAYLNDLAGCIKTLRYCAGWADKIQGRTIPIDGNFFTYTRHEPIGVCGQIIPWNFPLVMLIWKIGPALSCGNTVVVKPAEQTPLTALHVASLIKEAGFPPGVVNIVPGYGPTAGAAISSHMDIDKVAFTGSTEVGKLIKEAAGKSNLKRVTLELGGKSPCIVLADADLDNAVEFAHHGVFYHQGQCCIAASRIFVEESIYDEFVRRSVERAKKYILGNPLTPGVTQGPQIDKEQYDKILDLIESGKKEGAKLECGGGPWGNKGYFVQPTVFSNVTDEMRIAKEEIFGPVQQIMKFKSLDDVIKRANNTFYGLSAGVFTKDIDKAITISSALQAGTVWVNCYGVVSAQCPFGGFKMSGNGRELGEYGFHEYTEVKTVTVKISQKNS
Active calls of the source: *; ? = inconclusive; / = no result given; ! = not confirmed by another sample; [ ] = remark or other dose. Most compounds without a hit are left out; they make up all but 10% or so of the library. Unless noted, the call rests on the fitted dose curve; in most records, active means well fitted inhibition curve with a large enough effect (not every such curve was filed as active); inconclusive means small, poorly fitted or top-dose-only effect, or another doubt; inactive means no such curve, though single readings can be large or run the other way. Unless noted, on the % scale 0 is the no-effect control and ±100 the full control effect.

SMILES	ALOX12 inhib	Lamin A splicing	PNC assembly inh	HPGD block	ALDH1A1 inh
CCNc1nc(SC(C)C(=O)OC)nc(N2CCOCC2)n1 (stereo unspecified)	-2%	7%	4	-10%	19µM*
NS(=O)(=O)c1ccc(CCNC(=O)c2cccnc2)cc1	0%	-2%	-100*	-12%	2%
O=C(CCc1ccccc1)NCCC1=CCCCC1	0%	0%	?	25µM*	5%
CC(=O)Nc1ccc(NC(=O)CSc2ccc(-c3ccco3)nn2)cc1	/	2%[46 µM]	/	/	7.1µM*
Cc1ccccc1NC(=O)/C(C#N)=C\c1cccnc1	-3%	-8%	-82*	0%	4%
O=[N+]([O-])c1ccc(NC2CCN(Cc3ccccc3)CC2)c([N+](=O)[O-])c1	/	/	/	/	-3%
Cc1noc(C)c1-c1cncnc1NC1CC1	0%	-8%	/	-8%	3%
c1cncc(-c2csc(NCc3ccco3)n2)c1	-6%	2%	18	14µM*	?
O=C(Nc1ccc(CN2CCOCC2)cc1)c1ccc(-c2ccc(Cl)cc2Cl)o1	/	?	/	/	10µM*
CN(C)Cc1ccc(C(C)(C)C)cc1-c1cc(C(C)(C)C)ccc1CN(C)C	-3%[11.4 µM]	/	/	-11%	-2%[13.5 µM]
CCC(=O)N1c2ccccc2CC1C(=O)NCCc1ccccc1C (stereo unspecified)	/	0%[46 µM]	/	/	/
Cc1ccnc(NC(=O)CCC(=O)N(CC(=O)NCc2ccccc2)Cc2cccs2)c1	/	/	/	/	16µM*
COc1ccccc1NC(=O)C/C(C)=N/NC(=O)COc1c(Br)cc(Br)cc1OC	/	6%[46 µM]	/	/	7.9µM*
O=S(=O)(c1ccccc1)N1CCC2(CC1)CN(c1ccncc1)C2	1%	/	/	-27%	-8%
Cc1ccc(-n2ncc3c(N4CCCCC4)ncnc32)cc1	/	-6%[46 µM]	/	/	/
CSC1=NCCN1C(=O)c1ccc(C)cc1	/	?	/	/	-3%
CCCCSc1nc2c(c(=O)[nH]c(=O)n2C)n1CCc1ccccc1	-3%	-1%	-30	-21%	2.5µM*
COc1ccc(-c2nc(NC(=O)c3cc(C(C)(C)C)nn3C)sc2C)cc1	?	?	-14	?	?
CCOC(=O)c1snc(-c2ccc(F)cc2)c1N	-9%	-9%	30	?	10µM*
Cc1ccccc1N1CCN(CCCN2C(=O)CC(=C(c3ccccc3)c3ccccc3)C2=O)CC1	-8%	?	21	?	18µM*
N#C/C(=N\O)c1nc(-c2ccccc2)cs1	-9%	?	-127*!	-26%	0%
Cc1ccc(C(NC(=O)N2CC(C)OC(C)C2)C(Cl)Cl)cc1F (stereo unspecified)	-2%	?	?	-7%	10µM*
Cc1oc(=O)c(NC(=O)c2ccc(Cl)cc2)cc1C(=O)c1ccccc1	?	?	-25	32µM*	3.5µM*
COCCn1c(SCC(=O)c2ccc3c(c2)OCCO3)nnc1C(C)C	1%	-4%	6	-9%	10µM*
CCCCOC(=O)Nc1ccc(C(=O)OC)cc1	-8%	5%	29	-23%	2%
SMILES	ALOX12 inhib	Lamin A splicing	PNC assembly inh	HPGD block	ALDH1A1 inh
CC1CC[C@@]2(OC1)OC1CC3C4CC[C@@H]5CC(O)CC[C@@]5(C)C4CC[C@]3(C)C1C2C (stereo partly specified)	5%	/	/	-7%	9%
COc1cc(C2c3c(-c4cc(C)cc(C)c4O)n[nH]c3C(=O)N2CCCO)cc(OC)c1OC (stereo unspecified)	-1%	?	-100*	14%	9%
C=CCCCCCCCCC(=O)O	-1%[0.00818 µM]	?	/	-9%	2%
CCOC(=O)c1sc2ccccc2c1S(=O)(=O)N1CCN(c2cccc(OC)c2)CC1	/	-27%[46 µM]	/	/	/
Cn1c(-c2ccc(Br)cc2)cnc1NCc1cccnc1	-5%	10%	35	-8%	10µM*
CCOc1ccc(Br)cc1S(=O)(=O)Nc1ccc(C(=O)Nc2ccccc2OC)cc1	-2%	4%	?	-29%	16µM*
O=C(c1ccc(C#CC2(O)CCCCC2)cc1)N1CCOCC1	-7%	4%	?	14µM*	-11%
COc1ccc(/C=C/C(=O)c2ccc(NC3=NCCCS3)cc2)cc1OC	/	?	/	/	-1%
Brc1ccccc1-c1nnc(CSc2nncn2-c2ccccc2)o1	7%	1%	?	-29%	-8%
O=C(Nc1cc(S(=O)(=O)Nc2ccc(Cl)cc2)ccc1N1CCCCC1)c1ccc(F)cc1	2%	?	?	?	28µM*
Cc1ccc(S(=O)(=O)N2CCCC(c3nc(-c4ccc(C)o4)no3)C2)cc1 (stereo unspecified)	-12%	?	-22	-23%	?
CO[C@@H]1/C=C\O[C@]2(C)Oc3c(C)c(O)c4c(O)c(cc(O)c4c3C2=O)NC(=O)/C(C)=C\C=C/[C@H](C)[C@@H](O)[C@H](C)[C@H](O)C(C)[C@H](OC(C)=O)[C@@H]1C (stereo partly specified)	/	/	/	-13%	-6%[13.5 µM]
COc1ccc(Cl)cc1NC(=S)NNC(=O)C1(C)CC1(Cl)Cl (stereo unspecified)	/	?	/	/	28µM*
COc1ccc(CNC(=O)CCc2nc(-c3ccccc3F)no2)c(OC)c1	4%	-6%	-7	-10%	10µM*
COCCNC(=O)CSc1nc2cc(OC)c(OC)cc2c(=O)n1CCc1ccc(S(N)(=O)=O)cc1	/	/	/	/	-3%
CC(C)c1ccc(NC(=O)c2ccc(NS(C)(=O)=O)cc2)cc1	/	?	/	/	-5%
CCOc1ccc(OCc2cccc(C(=O)N3CCCC3)c2)cc1	-4%	-13%	-20	-11%	-5%
O=C(COc1ccccc1)N(Cc1cccnc1)c1nc2c(F)cccc2s1	/	2%[46 µM]	/	/	/
CC(C)Oc1ccc(CNC(=O)c2ccc(CN3CC(=O)N4CCCCC4C3=O)cc2)cc1 (stereo unspecified)	/	7%[46 µM]	/	/	/
O=C(O)c1ncn(Cc2ccc(Br)cc2)c1C(=O)O	/	0%[46 µM]	/	/	-7%
COc1ccccc1OCCCOc1ccc([N+](=O)[O-])cc1Cl	4%	5%	42	16µM*	-3%
CCN(CC)CCCNC(=O)c1sc2nc3n(c(=O)c2c1C)CCCCC3	/	14%[46 µM]	/	/	/
